Drawing on PubChem BioAssay (NCATS), this text covers Potency for 15 molecules.

Activity calls are given as the source filed them. How the calls were made is not given here. Bounds are passed on as bounds.
Potency means the concentration at half of the fitted maximal effect.

For the test, the system named is HIV-1 nucleocapsid protein NCp7 (binding to TG oligonucleotide). The test can be described thus: HIV Nucleocapsid (AID 346).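 Further: potency is for inhibitors that block NC binding and lower polarization.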 The following applies: HIV-1 NC / fluorescein-TGTGTGTG probe, fluorescence polarization. In short, it runs like this:
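Fluorescence polarization readout: labelled TG4xF oligo (10 nM) with 100 nM nucleocapsid protein, high-salt (250mM NaCl) Hepes pH 7.5 buffer containing zinc and fresh reducing agents. Compounds added by pin tool; incubation 1 hr, room temperature.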
A general note: In fluorescence polarisation assays a small probe gives low polarisation when free and higher when bound to something large.
With `CC(=O)NCCNc1nc(-c2cccc(NS(C)(=O)=O)c2)nc2ccccc12`, the Potency is > 20 µM (inactive).
In the case of `CCNc1ncc2nc(-c3cn(C)c4ccccc34)c(=O)n(Cc3cccc(OC)c3)c2n1` it was > 20 µM (inactive); in that of `CN(Cc1ccco1)c1cc(-c2ccc3c(c2)OCO3)ncn1`, > 20 µM (inactive).
For `COc1ccc(C(=O)N2CCC3(CC2)CN(Cc2ccc(C#N)cc2)C3)cc1` the value was > 20 µM (inactive); for `O=C(c1ccco1)N1CCC[C@@]2(CCN(c3ncccn3)C2)C1`, > 20 µM (inactive); for `COc1cccc(Nc2ncc3nc(C)c(=O)n(C4CC4)c3n2)c1`, > 20 µM (inactive).
In the case of `COCCNc1ccnc(-c2c(C)noc2C)n1` it was > 20 µM (inactive).
`CN(C)c1ncc2nc(-c3cc(F)cc(F)c3)c(=O)n(Cc3cccs3)c2n1`: the Potency was > 4 µM (inactive).
For `Cc1noc(C)c1C(=O)N1CCC2(CC1)CCN(c1ncccn1)CC2` the value was > 20 µM (inactive).
With `COc1cccc(Nc2ncc3nc(-c4ccc(Cl)cc4)c(=O)n(C[C@H]4CCCO4)c3n2)c1`, the Potency was > 20 µM (inactive).
With `CC(=O)NCCNc1nc(-c2ccccc2CN(C)C)nc2ccccc12`, the Potency was > 20 µM (inactive).
Regarding `COc1ccc(Oc2ncc3nc(C)c(=O)n(CCC#N)c3n2)cc1`, the Potency was > 20 µM (inactive).
In the case of `COc1ncc2ncc(=O)n(CCC#N)c2n1` it was > 20 µM (inactive); in that of `COc1cccc(-c2cncnc2NCCN2CCOCC2)c1`, > 20 µM (inactive).
For `COc1ccc2[nH]cc(CCNc3ncncc3-c3cccc(NS(C)(=O)=O)c3)c2c1` the value was > 20 µM (inactive).
